Source: ChEMBL document CHEMBL3988442, “University of Dundee, Small-Polar-MMV Screening Library” (2021)
Hit rate of the full screen: of about 48,000 compounds, about 13,000 (27%) showed an effect of 50% or more. This is one part of the list.

What follows are compounds tested on Wolbachia pipientis (assay: Anti-Wolbachia Cell-Based Screen). Conditions: 5 µM.
Format: functional
Design: scale not given: in the data most compounds retested in dose-response had high values

Row | SMILES | Percent Effect [%]
1 | CCCc1nc(C(=O)NCc2cccnc2-n2cncn2)cs1 | -5.546
2 | COc1ccccc1-c1ncc(CN2C[C@H](O)[C@@H](N3CCCC3)C2)s1 | 6.619
3 | COc1c(C2CCCN2C(=O)c2ccnc(C)n2)c(C)nn1C (stereo not given) | 135.1
4 | O=C(NCc1nc2cc(F)ccc2[nH]1)c1ccc[nH]1 | 85.11
5 | CN1[C@@H](C(=O)NCC2CC2)C[C@H]2CN(Cc3ccsc3)C[C@H]21.O=C(O)C(F)(F)F.O=C(O)C(F)(F)F | 106.3
6 | Cc1ccoc1C(=O)N1CC[C@H]2[C@@H]1CCC(=O)N2c1cccnc1.O=C(O)C(F)(F)F | -7.796
7 | CCN1Cc2c(C(=O)NCC3CC3)ncn2-c2ccccc2S1(=O)=O | 19.38
8 | COCCS(=O)(=O)Nc1ccc(-n2nccc2C(F)(F)F)cc1 | 0.6513
9 | CSCCc1nc(-c2ccc3c(c2)OCO3)n(C)n1 | -7.384
10 | Cc1ccc(C(=O)Nc2nnc(C3CC3)s2)c(-n2cnnn2)c1C | 95.77
11 | Cc1cc(C)n(CCCN(C)C(=O)CN2CC3(CCNCC3)OC2=O)n1 | -7.554
12 | Cc1nc(COC(=O)c2cccc3c2OCCO3)cs1 | 117.7
13 | CC(NC(=O)NCCCN1CCCCCC1)c1nncn1C (stereo not given) | -1.343
14 | COc1ccc(CNC(=O)C(NC(=O)Cc2ccccc2)C(C)C)cn1 (stereo not given) | 88.86
15 | COCCN1CCCC(c2ncc(C(=O)N3CCOCC3)c(C)n2)C1 (stereo not given) | 169
16 | COc1ccccc1CNC(=O)N1CCCC(CO)C1 (stereo not given) | 3.322
17 | CC(C)Cc1cc(CNC(=O)c2cccc3c2NCCC3)no1 | 2.864
18 | COc1cccc(CCC2CCCN(C(=O)c3ccc(OC)o3)C2)c1 (stereo not given) | -11.16
19 | COCCN1CCC(NCc2ccc(F)cc2F)C1 (stereo not given) | 87.91
20 | CN(C)[C@@H]1CN(Cc2ccccn2)C[C@H]1c1cn(C)c2ccccc12.Cl | 130.6
21 | CC1CCCCN1CCNC(=O)c1ccn(-c2ccc(F)cc2)n1 (stereo not given) | 4.653
22 | CCS(=O)(=O)N1C[C@H]2CN(c3cnn(C)c3)C(=O)[C@H]2C1 | -14.71
23 | O=C(NCc1ccccn1)NCC(c1ccco1)N1CCCC1 (stereo not given) | 11.6
24 | NC(=O)C(NC1CCN(CC2CCCCC2)CC1)c1ccc(F)cc1 (stereo not given) | 3.018
25 | CC(C)(C)c1coc([C@@H]2COCCN2Cc2cnc3ccccc3c2)n1 | -14.41
26 | NC(=O)CN1CCCC(c2ccnc(Nc3ncccn3)c2)C1 (stereo not given) | 104.7
27 | CN1CCOC(CNCc2cccc(OCc3ccccn3)c2)C1 (stereo not given) | -19.83
28 | O=C(O)C(F)(F)F.O=C(O)C(F)(F)F.O=c1ccc2c(n1Cc1cccnc1)CCN(C1CCOC1)CC2 (stereo not given) | 2.129

Row | SMILES | Percent Effect [%]
29 | CCC(CO)N(Cc1ccsc1)Cc1ccccc1C(=O)O (stereo not given) | 6.266
30 | O=C(Cn1cccnc1=O)NCc1cccnc1OCC(F)(F)F | 2.082
31 | O=C(Nc1ccccc1)C1CCN(C(=O)COc2ccccc2F)CC1 | 17.88
32 | COCc1nc(CNC2CCCc3c2cnn3C(C)(C)C)cs1 (stereo not given) | -7.69
33 | Cc1cc(C)nc(Nc2cccc(C3CCCN(CCO)C3)n2)n1 (stereo not given) | 75.7
34 | Cc1cnc(-c2nc(O)c3c(n2)CN(C(=O)C2CCCC2)CC3)cn1 | 133.6
35 | CC/N=c1\nc(NCC)nc2n1C(O)(Nc1cccc(C)c1C)CS2 (stereo not given) | 97.63
36 | COc1ccc(OCc2nc(C(=O)N3CCC(NC(C)=O)C3)co2)cc1 (stereo not given) | 5.881
37 | COCc1noc(CN2C(=O)OC[C@@H]2C(C)C)n1 | -2.73
38 | Cn1ccnc1-c1cn(CCc2nnc(N)s2)nn1 | 90.14
39 | Cc1nnc(CN2CCC(N(C)Cc3nnc(C4CC4)n3C)C2)o1 (stereo not given) | -3.428
40 | O=c1ccc(-n2cccn2)nn1CCNS(=O)(=O)c1ccc(F)c(Cl)c1 | 8.551
41 | O=C(O)C(F)(F)F.O=C(c1ccncc1)N1CCCC2(COCCN(c3ccccc3)C2)C1 (stereo not given) | 3.35
42 | Cc1ccsc1C(=O)NC1CCN(c2cnn(C)c2)C1=O (stereo not given) | -14.12
43 | Cc1cccc(CNC2CC(=O)N(Cc3cccc(F)c3)C2)c1 (stereo not given) | 24.38
44 | COc1ccc(CN2CC[C@H](c3nc4cccc(C(N)=O)c4[nH]3)C2)cc1 | -8.435
45 | O=c1c2sccc2nc2n1CCN(Cc1cccs1)CC2 | 5.975
46 | O=C(CCC(=O)N1CCC(Oc2ncccc2Br)CC1)c1ccccc1 | -8.42
47 | CCN(CC)C(=O)CCNC(=O)c1c[nH]c2ccc(OC)cc12 | 24.42
48 | CS(=O)(=O)c1ccc(OCCNCc2ccc(F)cc2F)cc1 | -10.65
49 | CC(C)NC(=O)[C@@H]1CC[C@@H]2[C@@H](CCN2Cc2ccc3ccccc3n2)O1.O=C(O)C(F)(F)F | -12.2
50 | Cn1ncc2c(N[C@H]3CCCC[C@@H]3O)nc(C(C)(C)C)nc21 | 2.356
51 | COCCc1noc(CN2CCc3nn(C(C)C)c(=O)cc3C2)n1 | 0.5745
52 | CC(C)N1CCN(S(=O)(=O)c2ncn(C)c2Cl)CC1 | 22.53
53 | Fc1cccc(N2CCCC3(CN(Cc4cccnc4)CCO3)C2)c1.O=C(O)C(F)(F)F.O=C(O)C(F)(F)F.O=C(O)C(F)(F)F (stereo not given) | 2.254
54 | Cc1ccc2cnn(CCC(=O)NCc3c(C)nn(C)c3C)c2c1 | -12.76
55 | CC(C)NC(=O)[C@@H]1CCO[C@@H]2CCN(c3ncccn3)C[C@@H]21.O=C(O)C(F)(F)F | -3.581
